# According to PubChem BioAssay AID624417 (National Center for Advancing Translational Sciences (NCATS), 2012):
# The whole screen tested about 410,000 compounds, of which about 6,400 (1.6%) were called active. Roughly 20% stayed inconclusive and do not appear here. The entries come from a sample that favours actives as a whole. A number with no mark means an inactive call. Calls follow the shape of the dose curve; as a rule, active = well fitted inhibition curve with a large enough effect; inconclusive = small, poorly fitted or top-dose-only effect; inactive = no such curve, though single readings can be large or run the other way.
# Target: Glucagon-like peptide 1 receptor (Homo sapiens) (UniProt P43220)
# Sequence (P43220 whole entry, looked up): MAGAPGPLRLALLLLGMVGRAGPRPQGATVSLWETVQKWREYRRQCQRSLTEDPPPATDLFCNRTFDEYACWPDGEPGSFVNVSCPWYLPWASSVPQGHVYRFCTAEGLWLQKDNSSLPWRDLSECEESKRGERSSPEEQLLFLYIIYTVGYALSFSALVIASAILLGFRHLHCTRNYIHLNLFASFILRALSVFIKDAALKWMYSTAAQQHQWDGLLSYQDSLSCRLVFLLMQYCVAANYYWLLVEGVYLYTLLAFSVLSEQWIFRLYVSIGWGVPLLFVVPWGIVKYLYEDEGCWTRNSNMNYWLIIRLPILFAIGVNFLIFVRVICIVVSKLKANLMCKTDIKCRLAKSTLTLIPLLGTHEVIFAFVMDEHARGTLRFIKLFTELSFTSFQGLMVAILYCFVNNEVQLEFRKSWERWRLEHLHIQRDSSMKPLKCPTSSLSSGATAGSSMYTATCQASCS
# Test: qHTS of GLP-1 Receptor Inverse Agonists (Inhibition Mode); also: nearly all actives have a fitted effect of over 55% in size
# Conditions: HEK293 GLP-1R CRE-luciferase, luminescence, 24 h, GLP-1R form is constitutively active; series mostly up to 38.3 µM; activity change, negative = inhibition: at the top concentration
# Method in brief: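 Using stably transfected HEK293 (constitutively active GLP-1R, cAMP-luciferase reporter), compounds were incubated 24 hr and luciferase measured by luminescence.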
# % is scaled to controls: 0 for no effect and ±100 for the full control effect; potency is read from the fitted curve at half-maximal effect.
Compound,"activity change, negative = inhibition [%]",Potency
CC(=O)Nc1ccc2c3c(ccc([N+](=O)[O-])c13)CC2,1.13,–
COc1ccc(CN2C(=O)C(CC(=O)NC3CCCCC3)CC(C(=O)N3CCOCC3)=C2C)cc1 (stereo not given),10.1,–
C[C@H](CO)N1C[C@H](C)[C@@H](CN(C)C(=O)C2CCCCC2)OCc2cnnn2CCCC1=O,-2.95,–
Cc1csc(NC(=O)c2ccc(C)s2)n1,-28.5,–
Cc1cccc(Nc2nc(-c3ccccc3)cs2)n1,–,3.16 µM (active)
O=C(CSc1ccc(-c2ccc(Br)cc2)nn1)NCC1CCCO1 (stereo not given),-7.03,–
Cc1cc(F)ccc1N1CCC(N2CCN(C)C(CCO)C2)CC1 (stereo not given),–,4.47 µM (active)
CN(C)CCCNC(=S)N1CCC(c2nc3ccccc3[nH]2)CC1,14.6,–
CCN1C(=O)[C@H]2[C@@H](c3ccccc3)N[C@]3(CCCN(Cc4ccc(C)cc4)C3=O)[C@H]2C1=O,13.6,–
CC1(C(=O)NCc2ccccc2)CN(S(C)(=O)=O)CC(=O)N1CC(F)(F)F (stereo not given),-0.0418,–
CC(=O)NCCNC(=O)c1cc(-c2cccc3ccccc23)nc2ccccc12,14,–
CCOC(=O)[C@]12CCCC=C1N(CCC1=CCCCC1)C(=O)[C@H](CC(=O)NCCCOC)C2,-20,–
O=C(OCc1cc(=O)n2ccsc2n1)C1(c2ccc(Cl)cc2)CC1,38.1,–
O=C(OCCN1CCOCC1)C1(c2ccccc2)CCCCC1,-20,–
C=CCOC(=O)c1ccccc1C(=O)OCC=C,5.03,–
COc1ccc(S(=O)(=O)N2CCC(C(=O)NCCC(=O)NCCc3cccc(F)c3)CC2)cc1,3.25,–
CC1(Oc2ccc(Cl)cc2)CCN(Cc2csc3ccccc23)C1 (stereo not given),-17.5,–
COc1ccc(NC(=O)CCCOc2ccc(C(C)=O)cc2)cc1S(=O)(=O)N1CCCCC1,5.87,–
Cc1ccc(S(=O)(=O)N(CC(=O)N2CCc3ccccc3C2)c2cccc(Cl)c2)cc1,–,8.91 µM (active)
COc1ccc(NC(=O)CN(C)C(=O)c2cc(C)oc2C)cc1,7.15,–
CCC(C(=O)Nc1c(C)cccc1C)n1c(-c2cc(C)cs2)nc2ccccc21 (stereo not given),-9.76,–
Cc1nc(C(F)(F)F)ccc1C(=O)N1CCC1(C)C(=O)NS(=O)(=O)c1ccccc1 (stereo not given),12.5,–
COC(=O)c1ccc2nc(-c3cccc(Br)c3)c(Cc3ccc(OC)cc3C)n2c1,-12,–

Compound,"activity change, negative = inhibition [%]",Potency
O=S(=O)(O)c1nc2ccccc2n1Cc1ccc(Cl)cc1Cl,–,10 µM (active)
CC=CCn1c(SCCCc2ccccc2)nc2c1c(=O)[nH]c(=O)n2C,9.86,–
COC(=O)N/N=C/c1c[n+]([O-])c2ccccc2[n+]1[O-],8.56,–
Cc1cc2oc(=O)cc(CN(C)Cc3ccccc3)c2cc1Cl,-22.1,–
Cc1cc(-n2nc(C)cc2C)n2nc(C)c(-c3ccccc3)c2n1,-10.6,–
CC(=O)Nc1ccc(-c2ccnc3c2CC(C(=O)NC(C)C)O3)cc1 (stereo not given),16.4,–
O=S(=O)(c1cccc(C(F)(F)F)c1)N1CCN(c2cnccn2)CC1,-8.51,–
COc1ccc2sc(-c3ccccc3OC)c(-c3ccc(OCCN4CCCC4)cc3)c2c1,-26.6,–
CCc1nc2ccc(C(=O)NC3CCN(Cc4ccccc4)CC3)cn2c1N(C)CCN1CCOCC1,7.53,–
Clc1ccc(COn2c(-c3ccc(Cl)cc3Cl)nc3ncccc32)cc1,–,10 µM (active)
Brc1ccc(Nc2c3c(nc4ncnn24)CCC3)cc1,8.88,–
COC(=O)c1ccc2nc(-c3ccc(Cl)cc3)c(Cc3cccc(F)c3)n2c1,3,–
O=S(=O)(Cc1ccc(Cl)cc1Cl)c1ccc(Cl)cc1,–,12.6 µM (active)
O=S1(=O)CCN(C2CCCCCCCCCCC2)CC1,11.9,–
CCOC(=O)N1CCN(C(=O)COc2ccc(Cl)cc2C)CC1,-2.5,–
Cc1ccc2cccc(NC(=O)c3cccc4ccccc34)c2n1,–,11.2 µM (active)
CN1CCN(C2Cc3ccc(Cl)cc3Sc3ccc(F)cc32)CC1 (stereo not given),–,8.91 µM (active)
CN(C)CCN(C(=O)CN1C(=O)c2ccccc2C1=O)c1nc2cc3c(cc2s1)OCCO3,-21.6,–
CCc1nc2c(OCCOc3ccccc3)cccn2c1N(C)C(=O)c1ccccc1F,-23.8,–
CCOc1ccc2[nH]c(=S)sc2c1,14.3,–
O=C(NC(=S)Nc1ccccc1N1CCCCC1)c1ccc(F)cc1,–,12.6 µM (active)
CCCc1nc(NCc2ccc3c(c2)OCO3)c2nnn(Cc3ccccc3Cl)c2n1,-31.5,–
